# High-throughput results from PubChem BioAssay.
# Sampled rows, rich in hits. Any-hit rate of the full collection: about 2.4%.
# Pol kappa inh-1 – DNA polymerase kappa (human) inhibition. Potency, µM (doses to about 107 µM), for the others: at the highest dose activity, negative = inhibition, hits mostly inhibitors. hit rate 0.53% among 400,000. purified Pol kappa, fluorescent DNA synthesis assay, 10 min. AID 588579; note: % is set by controls: 0 for no effect and ±100 for the full control effect
#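 Kinetic fluorescence screen: compound preincubated 15 min RT with 10 nM enzyme; 50 nM substrate (final) initiates; reads at 0/10 min.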
# FEN1 inhibitor – blocks human flap endonuclease 1; Recombinant FEN1 flap cleavage, fluorescence, 15 min; P39748; hit rate 0.35% among 390,000; Potency, µM (series often up to 114 µM), inactives show top-dose activity change, negative = inhibition, most hits filed as inhibitors; note: % is set by controls: 0 for no effect and ±100 for the full control effect; nearly all actives have a fitted effect of over 65% in size
#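 Reaction started by adding substrate (50 nM final) to 10 nM enzyme after 15 min room-temperature compound preincubation. Reads at 0 and 15 min, with data normalized and fitted to a four-parameter Hill equation.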
# Pol iota inh – inhibitors of human DNA polymerase iota. Q9UNA4. Pol iota fluorescent replication assay, 10 min. Potency, µM (top dose mostly 115 µM), inactives show at the top dose activity, negative = inhibition, actives largely listed as inhibitors. hit rate 1% among 390,000
# Target sequence (Q9UNA4 whole entry, looked up): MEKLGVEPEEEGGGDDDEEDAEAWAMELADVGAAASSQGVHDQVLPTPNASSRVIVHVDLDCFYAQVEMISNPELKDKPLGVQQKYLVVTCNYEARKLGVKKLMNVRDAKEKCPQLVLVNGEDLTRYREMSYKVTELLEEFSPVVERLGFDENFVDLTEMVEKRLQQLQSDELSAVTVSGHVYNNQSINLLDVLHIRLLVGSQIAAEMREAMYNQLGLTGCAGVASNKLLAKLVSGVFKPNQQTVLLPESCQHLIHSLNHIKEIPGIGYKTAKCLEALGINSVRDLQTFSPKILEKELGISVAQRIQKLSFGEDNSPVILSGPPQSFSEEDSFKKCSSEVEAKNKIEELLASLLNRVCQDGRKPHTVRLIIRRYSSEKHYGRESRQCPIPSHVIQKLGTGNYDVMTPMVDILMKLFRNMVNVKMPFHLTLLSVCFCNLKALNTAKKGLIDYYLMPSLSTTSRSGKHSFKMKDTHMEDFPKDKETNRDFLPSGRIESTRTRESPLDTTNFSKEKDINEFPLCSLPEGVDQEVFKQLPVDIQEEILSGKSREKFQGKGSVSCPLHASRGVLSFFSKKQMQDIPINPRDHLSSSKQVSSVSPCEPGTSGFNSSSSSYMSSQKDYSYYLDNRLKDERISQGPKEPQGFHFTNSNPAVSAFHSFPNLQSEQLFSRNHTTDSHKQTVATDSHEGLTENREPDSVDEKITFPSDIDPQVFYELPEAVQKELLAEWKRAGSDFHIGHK
#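 Fluorescent replication assay read twice, at 0 min and 10 min after adding 50 nM (final) substrate. Enzyme (10 nM) and compounds were first incubated 15 min at room temperature; enzyme-free buffer wells were negative controls.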
# Pol beta inh – DNA polymerase beta (human) inhibition; P06746; Pol beta primer extension/strand displacement, fluorescence kinetic; Potency, µM (doses to about 114 µM), for inactives: top-dose activity change, negative = inhibition, actives largely listed as inhibitors; hit rate 1.3% among 340,000; AID 485314; note: % is set by controls: 0 for no effect and ±100 for the full control effect
#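 Human Pol beta at 10 nM; strand-displacement substrate 50 nM final. Compound exposure 15 min at room temperature before start, reaction 10 min at room temperature.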
# WRN inhibitor – WRN helicase (human) inhibition; hit rate 0.46% among 360,000; WRN helicase unwinding, fluorescent forked duplex, kinetic; Potency, µM (top dose mostly 114 µM), inactives show top-dose activity change, negative = inhibition, most hits filed as inhibitors; AID 651768; Q14191; note: % is set by controls: 0 for no effect and ±100 for the full control effect; nearly all actives have a fitted effect of over 55% in size
#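 Fluorescence dequenching readout, ex 525 nm/em 598 nm, kinetic mode: forked duplex DNA (100 nM final) with adjacent fluorophore and quencher unwound by WRN (20 nM final) with 2 mM ATP. Compound preincubation 15 min, room temperature.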
# Pol eta inh-1 – blocks human DNA polymerase eta activity | Q9Y253 | recombinant Pol eta, fluorescent DNA replication assay | Potency, µM (titrated, usually from 114 µM), without a hit: at the top dose activity change, negative = inhibition, actives largely listed as inhibitors | hit rate 1.2% among 390,000 | AID 588591; note: % is set by controls: 0 for no effect and ±100 for the full control effect
#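 Pol eta (10 nM) was preincubated with compounds for 15 min at room temperature, after which fluorescent replication substrate (50 nM final) was added to start the reaction. Fluorescence was read kinetically at 0 and 10 min.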
# HEK293 tox – counter-screen for GALK inhibitors: HEK293 cell cytotoxicity; shares compounds with Pol eta inh-1; HEK-293 viability, ATP luminescence (CellTiter-Glo), 24/48 h; Potency, µM (titrated, usually from 46.1 µM), without a hit: top-dose activity change, negative = cytotoxicity, hits mostly inhibitors; hit rate 10% among 170; AID 2547; note: % is set by controls: 0 for no effect and ±100 for the full control effect
# Pol kappa inh-2 – Pol kappa (human) inhibition, cherry-pick confirmation | Potency, µM, actives largely listed as inhibitors | purified Pol-kappa, fluorescent strand-displacement substrate | AID 720501 | hit rate 76% among 920 | shares compounds with Pol eta inh-1
# Pol eta inh-2 – Pol eta (human) inhibition, cherry-pick confirmation; shares compounds with Pol eta inh-1; Pol eta primer extension, TAMRA/BHQ fluorescence, 10 min; Potency, µM, usual class: inhibitors; hit rate 64% among 2,600; AID 720502
# Active calls of the source: *; ? = inconclusive; . = no result given; [ ] = another dose, or the depositor's remark. Calls come from the whole dose curve; as a rule, active = well fitted curve in the direction sought with a large enough effect; inconclusive = small, poorly fitted or top-dose-only effect, or another doubt; inactive = no such curve, though single readings can be large; an effect the other way counts as inactive or inconclusive. Potency is the fitted concentration of half-maximal effect.
SMILES,Pol kappa inh-1,FEN1 inhibitor,Pol iota inh,Pol beta inh,WRN inhibitor,Pol eta inh-1,Pol eta inh-2,others
Cc1ccc(/C=C(\C#N)C(=O)NCC2CCCO2)o1 (centres undefined),-16%[60.1 µM],-12%,1%,-4%,0%,1%,.,
Cc1ccc(-c2nc3n(n2)Cc2ccccc2-3)cc1,-8%,-6%,?,?,?,-6%,.,
CCOc1ccccc1/C=N/Nc1nc2c(N)ncnc2n1[C@H]1O[C@@H](CO)[C@H](O)[C@@H]1O,0%,-4%,-26%,?,-4%,-20%,.,
N=C1/C(=C\c2coc3ccccc3c2=O)C(=O)N=C2SC=CN12,?,?,-3%,?,-21%[57.1 µM],40µM*,?,
COc1ccc(N(CC(=O)Nc2ccc(C)cc2)S(=O)(=O)c2c(C)noc2C)cc1,2%,0%,8%,12%,3%,-19%,.,
N#C/C(=C/c1ccc(-c2ccc(C(=O)O)c(Cl)c2)o1)C(=O)NCC1CCCO1 (centres undefined),?,-1%,?,?,-15%[11.6 µM],10µM*,?,
Cc1ccccc1NC(=O)c1c(NC(=O)C(F)(F)F)sc2c1CCCCC2,-4%,-12%,10%,?,.,-29%,.,
O=C(O)c1ccc(/C=C2/SC(=S)N(Cc3ccccc3)C2=O)cc1,-3%,9%,-18%,-28%,-3%,-16%,.,
O=C(NC(=S)Nc1c(Cl)ccc2nsnc12)c1ccccc1F,-9%,10%,-15%,23%,-3%,-12%,.,
O=C(O)Cc1ccc(NC2(c3ccccc3)C(=O)c3ccccc3C2=O)cc1,6%,0%,0%,31%,.,-7%,.,
COc1cccc(C2N=C(Nc3nc4ccccc4o3)NC3=C2C(=O)CC(C)(C)C3)c1 (centres undefined),.,.,.,.,.,.,.,HEK293 tox=6%
COC(=O)c1ccc(/C=C/c2nc3ccccc3c(=O)[nH]2)cc1,-14%,-11%,?,27%,-7%,-5%,.,
O=C1CCCC(O)=C1N=Nc1c(Cl)cc(Cl)cc1Cl,-21%,-1%,?,2%,-6%,-20%,.,
O=C(Nc1ccc2c(c1)OCCO2)N1CCN(c2ccccc2)CC1,-10%,-2%,11%,9%,-7%,3%,.,
CC1CCN(S(=O)(=O)c2ccc(NC(=O)Cc3cccs3)cc2)CC1,?,-12%,?,14µM*,?,?,?,
O=c1[nH]c(/C=C\c2ccc(O)c(O)c2)nc(O)c1[N+](=O)[O-],?,?,?,25µM*,?,?,76*,Pol kappa inh-2=17*
O=C1NC(=S)S/C1=C\c1ccc(SCc2ccccc2)o1,25µM*,79µM*,7.9µM*,14µM*,?,18µM*,?,
CC1(C)S[C@@H]2[C@H](NC(=O)[C@H](N)c3ccc(O)cc3)C(=O)N2[C@H]1C(=O)O,50µM*,-15%,?,0%,.,?,38*,
N#C/C(=C(/O)c1ccco1)c1nc2ccccc2s1,-20%,-11%,53%,-14%,-6%,15%,.,
Cn1nc(C(=O)Nc2ccc(S(=O)(=O)Nc3ncccn3)cc2)ccc1=O,?,4%,?,-23%,-31%,28µM*,67*,
O=C(CCc1nc2ccccc2c(=O)[nH]1)Nc1ccc(F)c([N+](=O)[O-])c1,-35%,15%,49%,?,-24%,?,67*,
CS(=O)(=O)c1ccc(C(=O)Nc2nc(-c3ccco3)c(-c3ccco3)s2)cc1,3.2µM*,56µM*,1.6µM*,.,45µM*,5µM*,43*,
Cc1c(Cl)cccc1NC(=O)Cn1c(CCC(=O)O)ccc1-c1ccccc1,-1%,-5%,13%,3%,-6%,-22%,.,
O=C1CSC(=S)N1Cc1cccnc1,-19%,-16%,?,-24%,-9%[57.1 µM],?,?,
O=C(O)Cc1ccc(C(=O)c2ccccc2)s1,-22%,-3%,-10%,0%,.,1%,.,
SMILES,Pol kappa inh-1,FEN1 inhibitor,Pol iota inh,Pol beta inh,WRN inhibitor,Pol eta inh-1,Pol eta inh-2,others
Cc1cc(C(=O)N2CCN(S(=O)(=O)c3ccccc3C#N)CC2)c(C)o1,-15%,-3%,31%,.,-10%,-25%,.,
O=C(NC(Cc1ccccc1)C(=O)O)/C(=C/c1ccco1)NC(=O)c1cccc(Br)c1 (centres undefined),?,-4%,?,?,-17%,20µM*,54*,Pol kappa inh-2=19*
CCCCN(C)C(=O)c1cc2cc3ccc(OC)cc3nc2s1,-10%,4%,-7%,-1%,-3%,-9%,.,
O=C(O)c1cc(NS(=O)(=O)c2ccc(NCc3ccccc3)c([N+](=O)[O-])c2)cc(C(=O)O)c1,-24%,9%,-11%,-20%,-9%[11.6 µM],16µM*,.,Pol kappa inh-2=?
CCOC(=O)C1=C(COC(=O)COc2ccccc2C=O)NC(=O)NC1C (centres undefined),?,-9%,?,.,-25%,13µM*,76*,
CS(=O)(=O)N(CCc1ccccc1)CC(=O)Nc1ccc(Br)cc1F,-6%,-5%,-4%,0%,-4%,-21%,.,
COc1ccccc1C1N=C(Nc2nc3ccccc3o2)NC2=C1C(=O)CC(C)(C)C2 (centres undefined),-18%,-13%,29%,.,.,.,.,HEK293 tox=-28%
COC(=O)c1ccc(COc2cccc3c2CCN(Cc2ccccc2)C3=O)o1,-10%,5%,-11%,3%,-16%,?,.,
Cc1nn(-c2ccccc2)c(C)c1-c1cc(C(=O)N/N=C/c2ccc(O)cc2)[nH]n1,79µM*,?,20µM*,10µM*,-16%,28µM*,43*,
CCCCC1=CC2=CC(=O)C(C)(OC(=O)CC)C(=O)C2=CO1 (centres undefined),?,?,50µM*,.,-30%,50µM*,?,
Cc1ccc(-c2ccc(CCC(=O)O)n2Cc2ccco2)cc1,-28%,-10%,?,?,?,22µM*,?,
COc1ccc(OCCCC(=O)OCC(=O)Nc2ncc(Cl)cc2Cl)cc1,-31%,-16%,?,.,?,40µM*,85*,Pol kappa inh-2=?
COc1ccc(OC)c(/C=C2\S/C(=N/NC(=O)c3ccc4ccccc4c3)NC2=O)c1,-21%,?,-4%,0%,?,20µM*,.,Pol kappa inh-2=?
